Reference: PubChem BioAssay AID652119 (Broad Institute, 2013)
The source made the active and inactive calls.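 How the source made its calls: active means compounds whose fitted half-maximal cell-killing potency is at most twice their top tested dose; inconclusive means flat curve with 30 to 70% signal loss, or poor fit; inactive means the rest.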

Test: loss of viability in embryonic kidney cells – cell-based, HEK293T, ATP luminescence, dry powder, cytotoxicity control, dose response (AID 652119)
Conditions: CellTiter-Glo ATP luminescence, 48 h; series mostly up to 26 µM

| SMILES | outcome |
| --- | --- |
| CC(C)(C)OC(=O)C1(CCOc2ccccc2)CCN(Cc2ccc(O)c(Cl)c2)CC1 | inactive |
| O=C(Nc1ccccc1)C1(CCOc2ccccc2)CCN(Cc2ccc(O)c(Cl)c2)CC1 | inactive |
| CCOC(=O)C1(CCOc2ccccc2)CCN(Cc2ccc(OC)cc2)CC1 | inactive |
| C=CCOc1ccc(CN2CCC(CCOc3ccccc3)(C(=O)NC3CCCC3)CC2)cc1Cl | inactive |
| O=C(NC1CCCC1)C1(CCOc2ccccc2)CCN(Cc2ccc(O)c(Cl)c2)CC1 | inactive |
| C=CCOc1ccc(CN2CCC(CCOc3ccccc3)(C(=O)OCC)CC2)cc1Cl | inactive |
| CC(C)OC(=O)C1(CCOc2ccccc2)CCN(Cc2ccc(O)c(Cl)c2)CC1 | inactive |
| CCOC(=O)C1(CCOc2ccccc2)CCN(Cc2ccc(O)c(Cl)c2)CC1 | inactive |
| CCOC(=O)C1(CCOc2ccccc2)CCN(Cc2ccc(O)cc2)CC1 | inactive |
| CCOC(=O)C1(CCOc2ccccc2)CCN(C(=O)c2ccc(O)c(Cl)c2)CC1 | inactive |
| C/C1=C\[C@@H](O)C(C)(C)CCCC2(C)OC2C[C@@H]1OC(=O)c1ccc(O)cc1 (stereo partly specified) | inactive |
| C=CCOc1ccc(CN2CCC(CCOc3ccccc3)(C(=O)N3CCCC3)CC2)cc1Cl | inactive |
| CCNC(=O)C1(CCOc2ccccc2)CCN(Cc2ccc(O)c(Cl)c2)CC1 | inactive |
| CCOC(=O)C1(CCOc2ccccc2)CCN(Cc2ccc3[nH]c(=O)oc3c2)CC1 | inactive |
| C/C1=C\C[C@H](OC(=O)c2ccc(O)cc2)/C(C)=C/[C@@H](O)C(C)(C)CCC1 | inactive |
| CCOC(=O)C1(CCOc2ccccc2)CCN(Cc2cccc(Cl)c2)CC1 | inactive |
